Tau FP inhib = inhibitors of human tau fibril formation; P10636; K18 P301L tau heparin fibrillization, Alexa594 FP, 6 h; Potency, µM (titrated, usually from 57.7 µM), most hits filed as inhibitors; 280,000 compounds, 0.39% hits; AID 1468; further: nearly all actives have a fitted effect of over 55% in size
Target sequence (P10636 561-689 P618L limits assumed): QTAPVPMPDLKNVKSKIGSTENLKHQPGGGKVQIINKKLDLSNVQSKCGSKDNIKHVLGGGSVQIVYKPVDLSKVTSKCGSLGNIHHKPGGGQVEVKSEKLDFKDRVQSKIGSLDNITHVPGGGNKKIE
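Heparin (20 uM) drove fibril formation of recombinant tau K18 P301L, 15 uM unlabeled with 0.24 uM Alexa 594 label, for 6 hr at 37 C in 100 mM sodium acetate pH 7. Fluorescence polarization (555/632 nm) read 1 hr after 30 uM ThT.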
Tau ThT inhib = blocks human tau fibril formation measured by thioflavin T | P10636 | recombinant tau K18 P301L, heparin-induced fibrillization, ThT fluorescence | Potency, µM (top dose mostly 57.4 µM), actives largely listed as inhibitors | 270,000 compounds, 2.1% hits; further: nearly all actives have a fitted effect of over 55% in size
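Fibril formation assay: tau K18 P301L at 15 uM with trace Alexa 594 label, heparin inducer 20 uM, pH 7 sodium acetate buffer, 37 C for 6 hr; endpoint ThT signal.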
RGS12 GoLoco inh = RGS12 GoLoco-Gai1 interaction inhibition; P63096; Gai1:RGS12 GoLoco peptide FP, rhodamine, 10 min; Potency, µM (doses to about 61.6 µM), usual class: inhibitors; 230,000 compounds, 0.44% hits; active means well fitted inhibition curve with a large enough effect, not every such curve was filed as active; inactive means no such curve, though single readings can be large or run the other way; further: nearly all actives have a fitted effect of over 30% in size
Target sequence (P63096 whole entry, looked up): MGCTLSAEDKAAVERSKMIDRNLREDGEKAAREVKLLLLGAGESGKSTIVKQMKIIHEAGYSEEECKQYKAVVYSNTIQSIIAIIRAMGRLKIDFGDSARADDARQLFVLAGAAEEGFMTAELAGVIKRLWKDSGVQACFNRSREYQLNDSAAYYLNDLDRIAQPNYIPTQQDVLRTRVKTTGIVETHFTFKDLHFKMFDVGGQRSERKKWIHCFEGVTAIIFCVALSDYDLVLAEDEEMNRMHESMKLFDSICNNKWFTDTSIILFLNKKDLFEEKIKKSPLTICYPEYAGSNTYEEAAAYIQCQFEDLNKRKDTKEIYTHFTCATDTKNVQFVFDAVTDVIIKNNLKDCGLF
Tau fluor counter = counter-screen for tau fibril formation inhibitors | Potency, µM (highest dose often 57.7 µM) | tau K18 P301L Alexa594 fluorescence, heparin fibrillization | 280,000 compounds, 0.93% hits | AID 1463; further: nearly all actives have a fitted effect of over 55% in size
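Human tau K18 P301L (15 uM unlabeled, 0.24 uM Alexa 594-labeled) in 100 mM sodium acetate pH 7 with 20 uM heparin, 6 hr at 37 C. ThT 30 uM added, 1 hr ambient; Alexa 594 FP and total fluorescence read at 555/632 nm.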
TRb-SRC2 inh = disrupts binding of human TR beta to SRC2 | TRbeta-SRC2 peptide binding, fluorescence polarization; receptor liganded with 1 µM T3 | 280,000 compounds, 0.065% hits | Potency, µM (titrated, usually from 106 µM), actives largely listed as inhibitors | P10828 | AID 1469; further: nearly all actives have a fitted effect of over 50% in size
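Compounds were added to 0.6 uM TRb ligand-binding domain and 20 nM Texas Red-labeled SRC2 peptide in Tris buffer containing 1 uM T3, incubated 5 hr at ambient temperature, then read by fluorescence polarization.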
TexasRed fluor = counter-screen for TRb-SRC2 inhibitors: fluorescence interference; Potency, µM (titrated, usually from 106 µM); TRb/SRC2 Texas Red total fluorescence interference; 280,000 compounds, 0.29% hits; active means well fitted curve in either direction with a large enough effect; inconclusive means small, poorly fitted or top-dose-only effect
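Flags fluorescent or light-absorbing compounds by total fluorescence, S + 2P, at 555 nm excitation and 632 nm emission. Mixture: 20 nM Texas Red SRC2 peptide, 0.6 uM human TRb LBD, 1 uM T3, 5% DMSO; compound exposure 5 h at ambient temperature.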
Numbers stand for hits; - = inactive; ? = inconclusive; . = no result given; [ ] = remark or other dose. Most compounds without a hit are left out; they make up all but 3.2% or so of the library. Unless noted, the call rests on the fitted dose curve; in most records, active means well fitted curve in the direction sought with a large enough effect; inconclusive means small, poorly fitted or top-dose-only effect, or another doubt; inactive means no such curve, though single readings can be large; an effect the other way counts as inactive or inconclusive.

SMILES | Tau FP inhib | Tau ThT inhib | RGS12 GoLoco inh | Tau fluor counter | TRb-SRC2 inh | TexasRed fluor
O=C(O)c1cccc(Cn2c(Cl)c(/C=N/NC(=O)c3cc4ccccc4cc3O)sc2=O)c1 | ? | 20µM | - | ? | - | -
Cc1ccc(C)c(CSc2nnc(-c3ccccn3)n2N)c1 | - | - | - | - | - | -
CCCCCCCCCCCC(=O)OC | . | . | . | . | - | -
COc1cc(-c2noc(-c3ccc(NCCc4ccccc4)c([N+](=O)[O-])c3)n2)cc(OC)c1OC | - | - | . | - | - | -
CC(C)(C)C1=CC=C(C(C)(C)C)C(=O)C1=O | 18µM | 18µM | - | ? | - | -
CCN=C1S/C(=C\c2ccc(N3CCOCC3)cc2C)C(=O)N1CC | - | - | - | - | - | -
CC(C)C[C@H](NC(=O)[C@H](CCCCN)NC(=O)CNC(=O)[C@H](CC(C)C)NC(=O)[C@@H](NC(=O)[C@@H]1CSSC[C@H](N)C(=O)N[C@@H](CO)C(=O)N[C@@H](CC(N)=O)C(=O)N[C@@H](CC(C)C)C(=O)N[C@@H](CO)C(=O)N[C@@H]([C@@H](C)O)C(=O)N1)C(C)C)C(=O)N[C@@H](CO)C(=O)N[C@@H](CCC(N)=O)C(=O)N[C@@H](CCC(=O)O)C(=O)N[C@@H](CC(C)C)C(=O)N[C@@H](Cc1cnc[nH]1)C(=O)N[C@@H](CCCCN)C(=O)N[C@@H](CC(C)C)C(=O)N[C@@H](CCC(N)=O)C(=O)N[C@H](C(=O)N[C@@H](Cc1ccc(O)cc1)C(=O)N1CCC[C@H]1C(=O)N[C@@H](CCCNC(=N)N)C(=O)N[C@H](C(=O)N[C@@H](CC(N)=O)C(=O)N[C@H](C(=O)NCC(=O)N[C@@H](CO)C(=O)NCC(=O)N[C@H](C(=O)N1CCC[C@H]1C(N)=O)[C@@H](C)O)[C@@H](C)O)[C@@H](C)O)[C@@H](C)O | . | . | . | . | - | -
COc1cc(C2CC(=O)Nc3cc4c(cc32)OCCO4)cc(Br)c1OC (configuration not stated) | - | - | . | - | - | -
CC(C)(N)CO[C@H]1C[C@H]2CC[C@@]1(C)C2(C)C | . | . | -[14.2 µM] | . | . | .
CC(C)n1c(O)c(/C=C2\C=NN=C2c2ccccc2)sc1=S | 14.1µM | - | - | ? | - | -
CC(O)(c1ccc(Cl)cc1)c1ccc(Cl)cc1 | . | . | . | . | - | -
CCSc1nn(CC(=O)Nc2ccc(C(=O)OC)cc2)c(N)c1S(=O)(=O)c1ccc(C)cc1 | 25.1µM | - | . | ? | - | -
COc1ccccc1NS(=O)(=O)c1cc([N+](=O)[O-])ccc1N/N=C/c1c[nH]c2ccccc12 | - | 2.8µM | - | - | - | -
CN(C)c1cc(N/N=C/c2ccc(Cl)cc2)nc(N(C)C)n1 | - | 14.1µM | - | ? | - | -
CCOc1ccc(Nc2cc(Nc3ccccc3OCC)nc(C=C(C#N)C#N)n2)cc1 | - | 2.8µM | - | - | - | -
CCN1CCN(Cc2nc3cc(NC(=O)c4cccc([N+](=O)[O-])c4)ccc3n2CC)CC1 | - | - | . | - | - | 2.8µM[quencher]
CCOc1ccc(CCNC(=O)c2ccc(CS(=O)(=O)Cc3ccccc3Cl)o2)cc1OCC | - | - | . | - | - | -
CCc1ccc2occ(CC(=O)Nc3ccc(C)c(C)c3)c2c1 | ? | - | . | ? | - | -
O=C(Nc1ccc(N2CCCCC2)c(Cl)c1)c1ccc(N2CCOCC2)c([N+](=O)[O-])c1 | ? | ? | - | ? | - | -
CC[C@H](NC(=O)[C@H](CCC(=O)O)NC(=O)[C@H](CCC(=O)O)NC(=O)[C@H](CC(=O)O[S+](=O)([O-])c1cccc2c(NCCN)cccc12)NC(=O)[C@H](CCC(=O)O)NC(=O)[C@H](CC(=O)O)NC(C)=O)C(=O)ON[C@@H](C)C(=O)N[C@@H](CO)C(=O)N[C@@H](CCCCNC(=O)c1ccc(N=Nc2ccc(N(C)C)cc2)cc1)C(N)=O | . | . | . | . | - | -
CC(=O)N1CCc2c(sc3c2c(=O)n(-c2ccc(C)cc2)c(=O)n3Cc2c(F)cccc2Cl)C1 | - | - | . | - | - | -
Cc1cccc(N2CCN(C(=O)Cn3nc(C)n4cccc4c3=O)CC2C)c1 (configuration not stated) | ? | ? | . | - | - | -
C(=C\c1ccco1)/C1=NN(c2ccccc2)C(c2ccco2)C1 (configuration not stated) | - | ? | - | ? | - | -
C/C(=N\Nc1ccccc1)c1cc2ccccc2oc1=O | ? | 11.2µM | - | ? | - | -
O=C(/C=C/c1ccc(Cl)c([N+](=O)[O-])c1)Nc1ccc(NC(=O)c2ccco2)cc1 | - | ? | - | ? | - | -
SMILES | Tau FP inhib | Tau ThT inhib | RGS12 GoLoco inh | Tau fluor counter | TRb-SRC2 inh | TexasRed fluor
COc1ccc(NS(=O)(=O)c2cc([N+](=O)[O-])ccc2N/N=C\c2c(C)[nH]c3ccccc23)cc1 | - | 2.5µM | - | 3.2µM[quencher] | - | -
CC1Cc2ccccc2N1S(=O)(=O)c1nnc(NC(=O)c2ccccc2Br)s1 (configuration not stated) | - | 13µM | . | ? | - | -
O=C(c1ccccc1O)N1CCOCC1 | - | - | - | - | - | -
O=C(Nc1cccc(-c2cnc3ccccc3n2)c1)c1ccccc1 | - | - | - | - | - | -
Cc1cc(C)c([N+](=O)[O-])cc1-c1ccc(/C=N/c2c(-c3ccco3)nc3ccccn23)o1 | ? | 5.01µM | - | 25.1µM[quencher] | - | -
CN=c1scc(-c2ccco2)n1/N=C/c1ccc(O)c(O)c1 | ? | 7.1µM | - | 16µM[quencher] | - | -
Cc1ccc(NC(c2nnc(-c3ccccc3)o2)c2ccccc2F)c(Cl)c1 (configuration not stated) | - | - | . | - | - | -
CCOc1ccccc1NC(=O)c1c(NCc2cccs2)sc2c1CCC(C)C2 (configuration not stated) | - | - | . | - | - | -
COc1ccc(/C=C(/C#N)c2nc(-c3ccc(-c4ccccc4)cc3)cs2)cc1OC | ? | ? | . | - | ? | ?
COc1cc(SC#N)ccc1N=Cc1c(C)[nH]n(-c2ccc(C)c(C)c2)c1=O | ? | 18µM | - | - | - | -
CC(C(=O)O)N1C(=O)/C(=C/C=C/c2ccco2)SC1=S (configuration not stated) | ? | 8.9µM | - | ? | - | ?
CC(C)c1ccc(NC(=S)Nc2ccc3cn[nH]c3c2)cc1 | - | ? | - | - | - | -
O=S(=O)(c1cccs1)N1CN(Cc2ccc(Cl)cc2)c2nc3ccccc3nc21 | - | - | - | - | - | -
O=C(Cc1ccccc1)Nn1c(O)c(/C=C2\C=Nc3ccccc32)sc1=S | ? | 2.5µM | - | 7.9µM[quencher] | - | -
C(=Nc1ccc(N2CCOCC2)cc1)c1c[nH]c2ccccc12 | - | 25.1µM | - | ? | ? | -
COc1ccccc1CC(=O)Nc1ccc2nc(Nc3cccc(Cl)c3)cc(C)c2c1 | ? | ? | . | 4µM[quencher] | - | -
CC[C@@]1([C@@H]2O[C@@H]([C@H]3O[C@@](O)(CO)[C@H](C)C[C@@H]3C)C[C@@H]2C)CC[C@@H]([C@]2(C)CCC3(C[C@H](O)[C@@H](C)[C@@H]([C@@H](C)[C@@H](OC)[C@H](C)C(=O)O)O3)O2)O1 (some centres not stated) | . | . | . | . | - | -
Cc1cccc(N2CCN(C(=O)C3CCN(C(=O)c4cc5sccc5n4C)CC3)CC2C)c1 (configuration not stated) | - | ? | . | - | - | -
CC(C)C1Cc2c(C#N)c(N)sc(=S)c2CO1 (configuration not stated) | - | 20µM | - | ? | - | -
O=C(Nc1ccc(Cl)cc1)N1CCN(Cc2ccc3c(c2)OCO3)CC1 | - | - | - | - | - | -
COc1ccc(Cl)cc1NC(=O)c1sc2nc(-c3ccc(OC)c(OC)c3)ccc2c1N | - | ? | . | ? | - | -
O=[N+]([O-])c1cccc(Cl)c1 | . | . | - | . | - | -
Cc1cc(C)cc(OCCSc2nc3ccc(NC(=O)c4cccs4)cc3s2)c1 | 7.08µM | - | . | ? | - | -

Bioassay records: PubChem BioAssay, National Center for Advancing Translational Sciences (NCATS)
